For 29 compounds, Potency results are on record in PubChem BioAssay (NCATS).

Experiment [1] can be described thus: Immunotoxin (HA22) sensitization/mitigation study. Vehicle arm (PBS) (AID 1159510).
Experiment [2] in a line: Immunotoxin (SS1P) sensitization/mitigation study. Vehicle arm (DMEM) (AID 1159513).

Where “and” joins values, the source holds several entries; their conditions need not be identical. Equal values may be shown once. Calls of active or inactive are those of the source. No rule for the calls is given here.
Potency is read from the fitted curve at half-maximal effect.

On to `CCOC(=O)C1=C[C@@]2(CC)CCCN3CCc4c(n1c1ccccc41)[C@H]32`, for which the Potency entry in experiment [1] and in experiment [2] was “inactive” throughout.
On to `O=S(=O)(N=Cc1c(O)ccc2ccccc12)c1cccs1`, for which the Potency in experiment [1] was 16.6 µM (active). Besides, the Potency result in experiment [2] is “inactive”.
On to `CO[C@@H]1[C@H](N(C)C(=O)c2ccccc2)C[C@H]2O[C@]1(C)n1c3ccccc3c3c4c(c5c6ccccc6n2c5c31)C(=O)NC4`, for which the Potency in experiment [1] was 0.469 µM (active); in experiment [2] it was 1.05 µM (active).
The like results for `CN(C)CCCN=c1c2ccccc2n(C)c2[nH]c(=O)n(C)c(=O)c12` were, in that order, 7.43 µM (active) and 7.43 µM (active).
The like results for `Fc1cc(-c2cccc3ncc(-c4cnn(C5CCNCC5)c4)nc23)cc(F)c1CN1CCOCC1` were, in that order, 23.5 µM (active) and 23.5 µM (active).
The like results for `COc1cc2nc(N3CCCN(C)CC3)nc(NC3CCN(Cc4ccccc4)CC3)c2cc1OC` were, in that order, 2.09 µM (active) and 13.2 µM (active).
Turning to `CCCS(=O)(=O)Nc1ccc(F)c(C(=O)c2c[nH]c3ncc(Cl)cc23)c1F`, the Potency was 20.9 µM (active) in experiment [1] and 16.6 µM (active) in experiment [2].
Taken in the same sequence, the figures for `Cc1cc(-c2ccc(CC(=O)Nc3ccc(-c4cccnc4)cc3)cc2)ccn1` were 18.7 µM (active) and 18.7 µM (active).
The like results for `C[C@]1(CO)CN(c2cc(C(=O)Nc3ccc4c(c3)-c3c(c(C(N)=O)nn3-c3ccc(F)cc3)CC4)c(Cl)cn2)C[C@@]1(C)CO` were, in that order, 3.32 µM (active) and 16.6 µM (active).
The like results for `COc1nc(-c2ccc3c(c2)OCO3)n(-c2ccc(NC(=O)CSc3ccccc3)cc2)n1` were, in that order, 20.9 µM (active) and “inactive”.
Turning to `CC(C)c1ccc(Cn2ccc3c4c(N)nc(NC5CC5)nc4ccc32)cc1`, the Potency is 3.32 µM (active) in experiment [1] and 0.935 µM (active) in experiment [2].
For the compound `CN(C)CCN(C)C(=O)c1ccc(NC(=O)Nc2ccc(-c3nc(N4CCOCC4)c4ccn(CC(F)(F)F)c4n3)cc2)cc1`, the Potency in experiment [1] is 1.48 µM (active); in experiment [2], 0.0264 µM (active).
For the compound `CC1(O)CC(c2nc(-c3ccc4ccc(-c5ccccc5)nc4c3)c3c(N)nccn23)C1` (stereo not drawn), the Potency was 29.6 µM (active) in experiment [1] and 18.7 µM (active) in experiment [2].
For `O=C(NC1CCNCC1)c1[nH]ncc1NC(=O)c1c(Cl)cccc1Cl`, the Potency was 37.2 nM (active) and 105 nM (active) in experiment [1]; 29.6 nM (active) and 83.3 nM (active) in experiment [2].
Regarding `CCN(CC)CCn1c(=O)c(Cc2ccc(OC)cc2)nc2ccccc21`, the Potency entry in experiment [1] and in experiment [2] was “inactive” throughout.
Take `O=c1[nH]c(-c2ccc(C(F)(F)F)cc2)nc2c1CSCC2`: the Potency result in experiment [1] and in experiment [2] was “inactive” each time.
Consider `CCN1CCN(CC(=O)Nc2ccc(-c3cccc4c(=O)cc(N5CCOCC5)oc34)c3sc4ccccc4c23)CC1`, for which the Potency in experiment [1] is 0.935 µM (active); in experiment [2] it was 1.66 µM (active).
Taken in the same sequence, the figures for `OC[C@H](Cc1ccccc1)Nc1nc(Oc2ccc3c(c2)CCC3)nc2c1ncn2Cc1ccc(-c2ccccc2)cc1` were 10.5 µM (active) and 13.2 µM (active).
`CCN(CC)CCOc1ccc(Nc2ncc3cc(-c4c(Cl)cccc4Cl)c(=O)n(C)c3n2)cc1`: the figures for the Potency in experiment [1] and in experiment [2] were 1.18 µM (active) and 0.332 µM (active), respectively.
Taken in the same sequence, the figures for `COc1ncc(-c2ccc3nccc(-c4ccnnc4)c3c2)cc1NS(=O)(=O)c1ccc(F)cc1F` were 0.418 µM (active) and 0.235 µM (active).
The like results for `Nc1ccccc1NC(=O)c1ccc(CNC(=O)OCc2cccnc2)cc1` were, in that order, 0.526 µM (active) and 5.9 µM (active).
The like results for `COc1ccc2c3n(c(=NC(=O)c4cccnc4)nc2c1OC)CCN3` were, in that order, 11.8 µM (active) and 3.72 µM (active).
With `CC(C)(C)COc1ccc(-n2cc(C(=O)O)cn2)cc1C#N`, the Potency in experiment [1] was 18.7 µM (active). In addition, the Potency result in experiment [2] is “inactive”.
Regarding `CC1=C[C@@H]2[C@@H]([C@@H](O)C[C@@]3(C)[C@H]2C[C@@H](C)[C@]3(O)C(=O)CO)[C@@]2(C)Cc3cnn(-c4ccccc4)c3C=C12`, the Potency in experiment [1] is 1.66 µM (active); in experiment [2], 23.5 µM (active).
Taken in the same sequence, the figures for `COc1ccccc1-c1cccc(-c2c(O)c3cc(C#N)c(Cl)cc3[nH]c2=O)c1` were “inactive” and “inactive”.
Regarding `CCOc1cc2ncc(C#N)c(Nc3ccc(OCc4ccccn4)c(Cl)c3)c2cc1NC(=O)/C=C/CN(C)C`, the Potency in experiment [1] was 4.69 µM (active); in experiment [2], 0.935 µM (active).
Taken in the same sequence, the figures for `COc1cc(OC2CCN(C)CC2)ccc1Nc1ncc2c(n1)n(C1CCCC1)c(=O)n2C` were 10.5 µM (active) and 16.6 µM (active).
For `C=C1C(=CC=C2CCCC3(C)[C@@H]([C@H](C)C=CC=CC(O)(CC)CC)CC[C@@H]23)C[C@@H](O)C[C@@H]1O` (stereo partly drawn), the Potency in experiment [1] is 23.5 µM (active); in experiment [2] it was 20.9 µM (active).
Taken in the same sequence, the figures for `Nc1cc(C(F)(F)F)c(-c2cc(N3CCOCC3)nc(N3CCOCC3)n2)cn1` were 1.05 µM (active) and 0.935 µM (active).
